Consider five compounds from the supplement of paper PMC10412459.

Where a name gives a salt, the structure may show the parent alone.

The assay deals with K562 SF3B1 K700E vs K562 SF3B1 WT. Description: surviving fraction ratio K562 SF3B1 K700E / K562 SF3B1 WT (each relative to DMSO); higher = less selective killing of SF3B1 K700E cells. The settings on record: 5 days. As for the experimental part:
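Drug-sensitivity screen of an in-house 80-compound library in isogenic K562 SF3B1 K700E versus SF3B1 WT cells. 250 cells/well in 384-well plates were exposed 24 h after seeding to 0.5-1000 nM compound for 5 days, and viability was read by CellTiter-Glo. Surviving fraction is relative to DMSO, and the value is the ratio of surviving fraction in K700E to WT cells; the paper calls ratio <0.6 with P<0.01 selective.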

Take `O=C(O)CC[C@H]1CC[C@@](c2cc(F)ccc2F)(S(=O)(=O)c2ccc(Cl)cc2)CC1`: the “surviving fraction ratio K562 SF3B1 K700E / K562 SF3B1 WT” value amounted to 0.908 (0.5nM); 1.04 (1nM); 0.989 (5nM); 0.805 (10nM); 0.852 (50nM); 0.975 (100nM). The “surviving fraction ratio K562 SF3B1 K700E / K562 SF3B1 WT” value is 0.932 (500nM) and 1.04 (1000nM).
Turning to `CCC1=C[C@@H]2CN(C1)Cc1c([nH]c3ccccc13)[C@@](C(=O)OC)(c1cc3c(cc1OC)N(C)[C@H]1[C@@](O)(C(=O)OC)[C@H](OC(C)=O)[C@]4(CC)C=CCN5CC[C@]31[C@@H]54)C2` [vinorelbine], the “surviving fraction ratio K562 SF3B1 K700E / K562 SF3B1 WT” value was determined as 1.02 (0.5nM); 0.921 (1nM); 0.475 (5nM); 0.385 (10nM); 1.53 (50nM); 1.9 (100nM). The “surviving fraction ratio K562 SF3B1 K700E / K562 SF3B1 WT” value (500nM) worked out at 1.97 and the “surviving fraction ratio K562 SF3B1 K700E / K562 SF3B1 WT” value (1000nM) came to 1.89.
As for `Nc1ncn([C@H]2C[C@H](O)[C@@H](CO)O2)c(=O)n1` [decitabine], the “surviving fraction ratio K562 SF3B1 K700E / K562 SF3B1 WT” value is 0.733 (0.5nM); 0.724 (1nM); 0.773 (5nM); 0.665 (10nM); 0.964 (50nM); 0.894 (100nM). The “surviving fraction ratio K562 SF3B1 K700E / K562 SF3B1 WT” value amounted to 1.13 (500nM) and 1.36 (1000nM).
Consider `COc1cccc2c1C(=O)c1c(O)c3c(c(O)c1C2=O)C[C@@](O)(C(=O)CO)C[C@@H]3O[C@H]1C[C@H](N)[C@H](O)[C@H](C)O1` [doxorubicin.HCl], for which the “surviving fraction ratio K562 SF3B1 K700E / K562 SF3B1 WT” value worked out at 0.974 (0.5nM); 1.04 (1nM); 0.718 (5nM); 1.07 (10nM); 1.11 (50nM); 0.446 (100nM). In addition, the “surviving fraction ratio K562 SF3B1 K700E / K562 SF3B1 WT” value is, setting by setting: (500nM) 1.24; (1000nM) 2.24.
For the compound `C=CCNC1=C2C[C@@H](C)C[C@H](OC)[C@H](O)[C@@H](C)/C=C(\C)[C@H](OC(N)=O)[C@@H](OC)/C=C\C=C(/C)C(=O)NC(=CC1=O)C2=O`, the “surviving fraction ratio K562 SF3B1 K700E / K562 SF3B1 WT” value was 1.01 (0.5nM); 0.993 (1nM); 0.811 (5nM); 0.776 (10nM); 0.41 (50nM); 1.81 (100nM). Also, the “surviving fraction ratio K562 SF3B1 K700E / K562 SF3B1 WT” value amounted to 1.31 (500nM) and 1.24 (1000nM).
